High-throughput results as filed in PubChem BioAssay.
Measles CPE: protection of cells from measles virus. hit rate 1.5% among 140,000. protection (pct of control), % at 4 µM. Measles virus-infected cells, CPE protection, absorbance; in the data active = protection mostly above about 24%, no sharp cut-off; inactive = mostly below about 26%
CYP2C19 activ: activators of human cytochrome P450 2C19. P33261. recombinant CYP2C19, luciferin-H EGE luminescence; hits give high values; 0 = fully inhibited enzyme, 1 = untreated enzyme. activation factor at 5 µM. 96,000 tested, under 10 active. AID 1025;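 active = activation factor of at least 2 at 5 µM in the primary screen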
Target sequence (P33261 whole entry, looked up): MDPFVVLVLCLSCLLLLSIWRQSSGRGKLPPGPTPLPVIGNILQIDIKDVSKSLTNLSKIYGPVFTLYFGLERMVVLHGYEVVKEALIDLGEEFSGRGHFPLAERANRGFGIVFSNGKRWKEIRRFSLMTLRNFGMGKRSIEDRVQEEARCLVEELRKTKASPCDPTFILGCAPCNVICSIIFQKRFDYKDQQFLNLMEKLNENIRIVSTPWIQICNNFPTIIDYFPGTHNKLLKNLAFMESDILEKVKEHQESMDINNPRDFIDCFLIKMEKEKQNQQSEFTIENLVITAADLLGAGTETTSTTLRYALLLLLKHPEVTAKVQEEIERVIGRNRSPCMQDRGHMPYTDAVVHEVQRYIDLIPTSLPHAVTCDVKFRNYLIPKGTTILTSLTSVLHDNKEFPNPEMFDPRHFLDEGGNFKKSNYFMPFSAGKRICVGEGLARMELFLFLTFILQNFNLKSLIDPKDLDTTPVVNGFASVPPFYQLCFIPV
CYP2C9 act: CYP2C9 (human) activation. P11712. recombinant CYP2C9, luciferin-H conversion, luminescence; hits give high values; factor 1 = untreated enzyme, 0 = blocked. activation factor at 5 µM. hit rate 1.4% among 96,000. AID 1024;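 active = activation factor of 2 or more for CYP2C9 at a 5 µM dose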
CYP2C19 inhib: inhibitors of human CYP2C19. CYP2C19 Supersomes, luciferin-H EGE luminescence, 30 min. hit rate 21% among 96,000. inhibition, % at 5 µM. AID 778. P33261;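 active = CYP2C19 inhibition above a set limit at 5 µM in the primary screen, cut at about 50% in these data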
CYP2C9 inh: inhibitors of human CYP2C9; P11712; CYP2C9 Supersomes, luciferin-H conversion, luminescence; inhibition, % at 5 µM; hit rate 20% among 96,000;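 active = blocking of liver enzyme CYP2C9 beyond about 50% at 5 µM, limit read from the data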
Each line names hits and unclear results; the compound was inactive in the other large screens. Only some compounds are listed: those with a hit (about 22% of all), similar ones and a draw of the others.

CNC(=O)C1CC(=O)N(CCCc2ccccc2)C(=Nc2ccccc2)S1 (centres undefined)	CYP2C19 inhib 65, CYP2C9 inh 56
CCN(CC)c1ccc(CC(=O)NC(C)Cc2ccccc2)cc1 (centres undefined)	CYP2C19 inhib 81.7, CYP2C9 inh 60.4
C=C(C)COc1ccc(-c2[nH]ncc2Oc2ccccc2OC)c(O)c1	CYP2C19 inhib 61, CYP2C9 inh 85
O=C(/C=C\Nc1cccc(F)c1)c1cccs1	CYP2C19 inhib 55
COCCNC(=O)CSCc1nc(-c2ccc(SC)cc2)oc1C	none
Cc1nn2cc(-c3ccccc3)nc2[nH]c1=O	CYP2C9 inh 74
CN(Cc1ccccc1)S(=O)(=O)c1ccc(Cl)nc1	CYP2C19 inhib 70
Cc1nc2sc(C(c3ccco3)N3CCN(c4ccccc4F)CC3)c(O)n2n1 (centres undefined)	CYP2C19 inhib 92, CYP2C9 inh 69
O=C1CC(N2CCCN(C3CC(=O)N(c4ccc(F)cc4)C3=O)CC2)C(=O)N1c1ccc(F)cc1 (centres undefined)	Measles CPE 55
COc1ccc(OC)c(C(=O)COC(=O)c2ccc(C)o2)c1	CYP2C19 inhib 93
O=C(COc1ccc(/C=N/NC(=O)c2ccccc2O)cc1)Nc1ccc([N+](=O)[O-])cc1	none (no result: CYP2C19 activ, CYP2C9 act, CYP2C19 inhib, CYP2C9 inh)
c1ccc(COc2ccc(CNCc3cccs3)cc2)cc1	CYP2C19 inhib 54
Cc1ccccc1-n1c(O)c(/C=N/N2CCCCC2c2cccnc2)c(=O)[nH]c1=O (centres undefined)	none (no result: CYP2C19 activ, CYP2C9 act, CYP2C19 inhib, CYP2C9 inh)
COc1ccccc1NS(=O)(=O)c1ccc2oc(SCc3ccc(C#N)cc3)nc2c1	none (no result: CYP2C19 activ, CYP2C9 act, CYP2C19 inhib, CYP2C9 inh)
COC(=O)c1c(NC(=O)CN2CCN(c3ccccc3)CC2)c2c(C)cccc2n1C	Measles CPE 42.5
COc1ccc(N2CCN(C(=O)CCCSc3nc4ccccc4[nH]3)CC2)cc1	none
O=C(NNS(=O)(=O)c1ccccc1)c1ccc(S(=O)(=O)N2CCCCC2)cc1	none (no result: CYP2C19 activ, CYP2C9 act, CYP2C19 inhib, CYP2C9 inh)
C=CC[n+]1c(-c2ccc(OC)c(OC)c2)csc1NNC(=O)Nc1ccccc1	none
N#C/C(=C/c1ccccc1[N+](=O)[O-])C(=O)NCc1ccco1	none (no result: CYP2C19 activ, CYP2C9 act, CYP2C19 inhib, CYP2C9 inh)
COc1ccc(C(=O)OCC(=O)c2cc(OC)ccc2OC)c(OC)c1	CYP2C9 act 3.1, CYP2C19 inhib 86
CCOC(=O)c1c(-c2ccc(C)o2)csc1NC(=O)CSc1nncs1	CYP2C19 inhib 90.7, CYP2C9 inh 100.1
Cc1ccc(CNC(=O)c2ccccc2NS(C)(=O)=O)cc1	CYP2C19 inhib 55, CYP2C9 inh 54
O=C(N=Nc1c(O)[nH]c2ccc(Br)cc12)c1cc(-c2cccc3ccccc23)n[nH]1	none (no result: CYP2C19 activ, CYP2C9 act, CYP2C19 inhib, CYP2C9 inh)
CC(CC(=O)Nc1ccc(C(N)=O)cc1)c1ccccc1 (centres undefined)	Measles CPE 29.1 (no result: CYP2C19 activ, CYP2C9 act, CYP2C19 inhib, CYP2C9 inh)
CCC(C(=O)NC1CCCCC1)n1c(SCc2cccc(F)c2)nc2ccncc21 (centres undefined)	none (no result: CYP2C19 activ, CYP2C9 act, CYP2C19 inhib, CYP2C9 inh)
Cc1ccc(C(=O)N(CC(=O)NC2CCCCC2)c2ccccc2C)s1	CYP2C9 inh 62.1
Cc1ccccc1-c1nc(CN2CCC(C(=O)N3CCC(C(N)=O)CC3)CC2)c(C)o1	none
CC(C)CC1C(C#N)=C(N)Oc2n[nH]c(-c3cccs3)c21 (centres undefined)	CYP2C19 inhib 67
O=C(CCc1ccc(S(=O)(=O)N2CCOCC2)cc1)Nc1nc(COc2ccccc2)cs1	CYP2C9 inh 85.0
CCOc1ccc(NC(=O)CN2CCN(CC(=O)Nc3ccc4c(c3)OCCO4)CC2)cc1	none
CCOC(=O)C1CCN(C(C(=O)Nc2ccc3c(c2)OCCO3)c2ccccc2)CC1 (centres undefined)	CYP2C9 inh 88.9
CCN=C1S/C(=C\c2ccc(OC)c(OCC)c2)C(=O)N1CC	none (no result: CYP2C19 activ, CYP2C9 act, CYP2C19 inhib, CYP2C9 inh)
Cc1cc(C)c(NC(=O)C(C)c2cccc(C(=O)c3ccccc3)c2)c(C)c1 (centres undefined)	CYP2C19 inhib 72.4, CYP2C9 inh 73.0
CN1CCN(CC(=O)Nc2ccc(Oc3ccccc3)cc2)CC1	none
Cc1cccc(Oc2ccc(C(=O)NC3CCSC3=O)cn2)c1C (centres undefined)	none
Cc1c(=O)n(OCc2ccccc2F)c2ccccc2[n+]1[O-]	none
CCc1cc2c(CN3CCN(C)CC3)cc(=O)oc2cc1O	none
Cc1cc(C)cc(OCC(=O)Nc2nonc2NC(=O)COc2cc(C)cc(C)c2)c1	CYP2C9 inh 64
COC(=O)NNC(=O)COc1ccc(Br)c(C)c1	none
COCCNC(=O)CN(C(=O)CCC(=O)Nc1cc(C)on1)c1ccccc1C	none
COC(=O)c1ccc(NC(=O)CSc2nnc(-c3ccccc3)n2C)cc1	none (no result: CYP2C19 activ, CYP2C9 act, CYP2C19 inhib, CYP2C9 inh)
CS(=O)(=O)N(CC(O)CON=C1c2ccccc2-c2ccccc21)c1ccc(F)cc1 (centres undefined)	none
CC1CN(S(=O)(=O)c2cccc(C(=O)OCc3cc(=O)oc4cc(O)ccc34)c2)CC(C)O1 (centres undefined)	CYP2C19 inhib 68.6, CYP2C9 inh 82.7
Cc1ccccc1NS(=O)(=O)c1ccc(OCC(=O)NCc2ccco2)cc1	CYP2C9 inh 61
CCOCCCn1c(C)nc2c(c1=O)c1nc3ccccc3nc1n2-c1ccc(C)cc1	none
CCOC(=O)CSc1nc2ccccc2c(=O)n1CCN1CCOCC1	none (no result: CYP2C19 activ, CYP2C9 act, CYP2C19 inhib, CYP2C9 inh)
Cc1c(Cl)c([N+](=O)[O-])nn1CC(=O)Nc1ccc2c(c1)OCO2	none (no result: CYP2C19 activ, CYP2C9 act, CYP2C19 inhib, CYP2C9 inh)
O=C1c2ccccc2OC2(C=Cc3ccccc3O2)N1Cc1ccccc1 (centres undefined)	CYP2C19 inhib 97.1, CYP2C9 inh 94.1
CC(Sc1nc(-c2ccccc2)cs1)C(=O)Nc1ccc(Cl)cn1 (centres undefined)	none (no result: CYP2C19 activ, CYP2C9 act, CYP2C19 inhib, CYP2C9 inh)
CC(=O)Nc1ccc(NC2=CC(=O)CC(C)(C)C2)cc1	none
COc1ccc(C(C(=O)NC2CCCCC2)N(CC2CCCO2)C(=O)CNC(=O)c2ccco2)cc1 (centres undefined)	none
Cc1ccc(C)c(S(=O)(=O)NCc2ccc(C(=O)N3CCC(Cc4ccccc4)CC3)cc2)c1	none
COc1ccc(-c2nnn(CC(=O)N(CC(=O)NC3CCCC3)c3cccc(C)c3)n2)cc1OC	none
COc1ccc(OC)c(NC(=O)C(Sc2ccccc2)c2ccccc2)c1 (centres undefined)	CYP2C19 inhib 56
CO/N=C(/CNC(=O)c1cccc(Cl)c1)c1ccc(Cl)cc1	CYP2C19 inhib 92, CYP2C9 inh 68
O=C(CN1CCC(n2nnc3ccccc32)CC1)Nc1ccc2c(c1)CCC2	CYP2C19 inhib 68, CYP2C9 inh 62
C(=N\n1cnnc1)/c1cn(Cc2ccccc2)c2ccccc12	CYP2C19 inhib 85, CYP2C9 inh 66
Cc1onc(-c2ccccc2)c1C(=O)Nc1cccnc1	CYP2C9 inh 50
Cc1nnc(SCC(=O)N2CCCCC2)n1CC1CCCO1 (centres undefined)	none (no result: CYP2C19 activ, CYP2C9 act, CYP2C19 inhib, CYP2C9 inh)
Cc1ccc(-n2nnnc2SCC(=O)Nc2ccc3c(c2)COC3=O)cc1C	none
CCOC(=O)c1nn(-c2ccccc2F)c(C)c1C(C)=O	CYP2C19 inhib 98.3
O=c1oc2ccccc2c2c1SC(C(F)(F)F)C2 (centres undefined)	none
O=C(NCc1ccccc1)c1cc(-c2ccco2)on1	none
Cn1c(C(=O)N2CCC(C(=O)N3CCOCC3)CC2)cc2sccc21	none
CCc1[nH]nc2c1C(c1ccncc1)C(C#N)=C(N)O2 (centres undefined)	CYP2C19 inhib 59, CYP2C9 inh 69
OCCNc1nc(Nc2ccccc2)nc(Nc2ccccc2)n1	CYP2C9 inh 66
CC(=O)Nc1ccc(S(=O)(=O)NCC(=O)OCC(=O)N2CCc3ccccc32)cc1	CYP2C9 inh 71
CCCCN1Cc2cc(C(=O)c3cc(F)ccc3O)cnc2NC1=O	none
O=C(NC1CCCCC1)C(c1cccs1)N(Cc1cccs1)C(=O)c1cccs1 (centres undefined)	none (no result: CYP2C19 activ, CYP2C9 act, CYP2C19 inhib, CYP2C9 inh)
